# Screens from PubChem.
# D1 allo mod – allosteric modulators of human D1 dopamine receptor; P21728; HEK293 D1, CRE-luciferase, dopamine EC30 potentiation; actives deviate in either direction; 5.9% of 58,000 active; B-score at 10 µM;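 active = luminescence count or its row- and column-corrected plate score outside the 99.7% band of the plate's sample wells, on either side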
# FXIIa mix inh – factor XIIa (human) inhibition, mixture screen. P00748. inhibition, % at 5 µM. purified FXIIa, fluorogenic substrate, pooled mixtures. 0.2% of 62,000 active;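 also: 0% = enzyme without compound and 100% = no enzyme blank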
# Calb biofilm kill – kills Candida albicans biofilms | C. albicans biofilm + clotrimazole, Alamar Blue | inhibition, % at 6 µM | 0.14% of 85,000 active;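 active = inhibition above 20%; inactive = inhibition below 20%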;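 also: preformed 24 hr biofilms exposed to compound for 48 hr; 0% = biofilm without compound and 100% = blank killed by clotrimazole plus chlorhexidine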
# FXIa inh mix – blocks human factor XIa in pooled compound mixtures; P03951; purified FXIa, fluorogenic substrate; inhibition, % at 5 µM; 0.19% of 62,000 active; AID 680;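 also: each value is inhibition by a whole ten-compound pool holding the compound; 0% = enzyme with no mixture and 100% = wells lacking enzyme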
# Target sequence (P03951 19-387 limits assumed): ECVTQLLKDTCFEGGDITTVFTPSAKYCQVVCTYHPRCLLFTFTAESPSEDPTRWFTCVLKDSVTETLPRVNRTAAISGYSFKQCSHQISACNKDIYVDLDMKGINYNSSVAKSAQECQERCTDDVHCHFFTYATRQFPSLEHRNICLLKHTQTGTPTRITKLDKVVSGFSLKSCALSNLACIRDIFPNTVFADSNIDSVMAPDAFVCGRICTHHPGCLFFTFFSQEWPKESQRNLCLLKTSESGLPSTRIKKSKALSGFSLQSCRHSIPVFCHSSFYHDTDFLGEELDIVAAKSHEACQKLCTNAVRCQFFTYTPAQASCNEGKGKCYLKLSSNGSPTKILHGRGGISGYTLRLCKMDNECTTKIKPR
# Target sequence (P03951 388-625 limits assumed): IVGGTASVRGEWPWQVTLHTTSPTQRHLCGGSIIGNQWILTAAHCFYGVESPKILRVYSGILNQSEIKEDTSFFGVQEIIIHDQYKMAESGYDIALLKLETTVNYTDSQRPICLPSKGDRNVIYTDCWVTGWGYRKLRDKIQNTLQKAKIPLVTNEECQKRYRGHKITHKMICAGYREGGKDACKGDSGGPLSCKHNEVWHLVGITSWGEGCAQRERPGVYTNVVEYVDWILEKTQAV
# TNAP act mid DEA – human TNAP activation, intermediate phosphate acceptor; AID 813; P05186; 64,000 tested, under 10 active; purified TNAP, CDP-star luminescence, 100 mM DEA, 30 min; hits give high values; scale: 0 levamisole-inhibited, 1 vehicle-only enzyme; activation factor at 20 µM;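 active = activation factor of at least 2 at 20 µM, relative to controls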
# HePTP inh – blocks human HePTP tyrosine phosphatase | inhibition, % at 20 µM | recombinant HePTP phosphatase activity, OD absorbance | P35236 | 0.64% of 110,000 active; in the data active = inhibition above about 50%;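 also: plate controls were vehicle for no effect and reference inhibitor for full effect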
# D1 mod confirm – confirmation of human D1 dopamine receptor allosteric modulators; shares compounds with D1 allo mod; HEK293 D1 CRE-luciferase, dopamine EC30 potentiation; hits give high values; luminescence at 10 µM; 88% of 2,200 active;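 active = luminescence in either of two replicates above the same-plate mean plus 3 SD of the low-dose dopamine control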
# D1 no dopamine – D1 (human) signaling in absence of dopamine. luminescence at 10 µM. 0.8% of 1,900 active. HEK293 D1 CRE-luciferase, luminescence, no dopamine; hits give high values. shares compounds with D1 allo mod; in the data active = luminescence above about 3900
# Isoprot counter – alters isoproterenol CRE-luciferase response in HEK293 cells | luminescence at 10 µM | HEK293 D1 CRE-luciferase, isoproterenol EC30 counter-screen; hits give high values | AID 647 | shares compounds with D1 allo mod | 63% of 2,200 active;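 active = luminescence in either replicate above plate mean of wells with a partly effective reference agonist dose plus 3 SD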;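 also: isoproterenol raises cAMP through native beta-adrenoceptor Gs so signal bypasses D1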
# Starred values were filed as active, the others as inactive; . = no result shown. Many of the other results were omitted from the sample, so hits are more common in it than they were. Rule as the data show it, unless noted: active = inhibition above about 20% (passing the limit was not always enough); inactive = the rest.
SMILES,D1 allo mod,FXIIa mix inh,Calb biofilm kill,FXIa inh mix,TNAP act mid DEA,HePTP inh,D1 mod confirm,D1 no dopamine,Isoprot counter
CCCn1c(SCC(=O)Nc2sc(C)c(C)c2C(=O)OCC)nc2c1c(=O)n(C)c(=O)n2C,6.5*,2,2,-2,0.9,9,8860*,1644,2532
CCc1nc(N)c(C#N)c(-c2ccc(OC)c(OC)c2)c1C,6.7*,7,7,6,0.9,-8,11376*,1860,5044*
COc1ccc(CN2CCN(C(=O)c3cccs3)CC2)cc1Br,6.4*,-3,3,-4,0.9,6,12896*,.,4528*
CCN(CC)c1ccc(N2C(=O)/C(=C/c3ccc(C(=O)OC)cc3)SC2=S)cc1,.,.,.,.,.,7,.,.,.
COc1cccc(-c2nn3c(-c4cc(C)[nH]n4)nnc3s2)c1,3.4*,2,-1,4,1.1,1,6292*,2016,2620
CCOC(=O)c1c(NC(=O)OC)sc(C(=O)N(CC)CC)c1C,4.2*,2,5,6,1,3,8956*,1472,3244*
CC1(C)O[C@@H]2C[C@H]3[C@@H]4CCC5=CC(=O)C=C[C@]5(C)[C@@]4(F)[C@@H](O)C[C@]3(C)[C@]2(C(=O)CO)O1,0.31,9,8,1,0.9,-3,.,.,.
CC1(C)CC(=O)C2=C(C1)OC(N)=C(C#N)C2c1cccc(OC(=O)c2ccco2)c1 (stereo unspecified),6.3*,3,7,1,0.9,1,5824*,1580,2360
O=C(N/N=C/c1ccc(-c2ccccc2[N+](=O)[O-])o1)c1ccc2ccccc2c1O,.,.,.,.,.,10,.,.,.
CSc1nc(NCC(C)C)nc(N2CCOCC2)n1,8.8*,2,-4,1,0.9,0,26752*,1652,4592*
O=S(=O)(c1cccs1)N1CN(Cc2cccs2)c2nc3ccccc3nc21,3.8*,4,.,2,1,-7,15624*,1724,3880*
CCOc1cc2c(C#N)c(N3CCOCC3)nc(N)c2c(N)n1,12*,8,.,7,0.9,4,11932*,1728,4580*
Cc1ccc(-c2cc(-c3ccc(F)cc3)nc(N)c2C#N)o1,15*,6,1,-11,0.9,8,26016*,2012,4452*
O=C(Nc1ccccc1C(=O)c1ccccc1)c1ccccc1,.,.,.,.,.,6,.,.,.
COC(=O)CSc1nnc(-c2cccs2)n1-c1ccc(Cl)cc1,2.8*,3,10,6,0.9,7,9056*,.,2668*
COC(=O)c1c(C)c(-c2cccs2)nc2ccccc12,.,.,.,.,.,-3,.,.,.
CCOC(=O)c1sc(NC(=O)CSc2nnc3c4ccccc4n(CC)c3n2)nc1C,-0.45,9,.,0,0.9,-12,.,.,.
CCCCOc1ccc(S(=O)(=O)N(CC)CC)cc1,.,.,.,.,.,-11,.,.,.
CCOc1ccc(C(=O)Nc2ccc(C(=O)OC)cc2)cc1Br,.,.,.,.,.,-16,.,.,.
C1=C(CCNC2=NCCCCC2)CCCC1,0.058,-2,-9,13,0.8,4,.,.,.
COC(=O)c1c(NC(=O)CN2CCN(C(=O)c3ccco3)CC2)c2c(C)cccc2n1C,-0.61,3,-3,-6,0.9,6,.,.,.
CSc1ncc(Cl)c(C(=O)NCc2ccc3c(c2)OCO3)n1,12*,5,6,5,0.9,-3,16252*,1504,3100*
CCOc1ccc(C2C(C#N)=C(N)SC(N)=C2C#N)cc1OCC,5.4*,2,1,8,1,4,13032*,1560,4664*
CC(C)c1nc2sc3c(SCC(=O)NCc4ccco4)ncnc3c2c2c1CCC2,14*,1,2,9,0.9,9,17912*,.,2512
O=C(Nc1ccccc1C(=O)Nc1ccccc1Cl)c1ccncc1,.,.,.,.,.,-3,.,.,.
SMILES,D1 allo mod,FXIIa mix inh,Calb biofilm kill,FXIa inh mix,TNAP act mid DEA,HePTP inh,D1 mod confirm,D1 no dopamine,Isoprot counter
COc1ccc(C(c2nnnn2Cc2cccs2)N2CCN(c3ccccc3F)CC2)cc1OC (stereo unspecified),3.1*,-13,4,4,1,-4,6372,1596,2472
c1ccc(C2=Nn3c(nnc3-c3cccnc3)SC2)cc1,4.9*,13,1,2,0.9,2,11260*,1752,3264
CCOc1ccc(C(=O)NCc2ccco2)cc1Br,.,.,.,.,.,-4,.,.,.
CCOC(=O)Cc1nnc(NC(=O)CSc2nnc3c4ccccc4n(C(C)C)c3n2)s1,7.5*,2,4,3,0.9,12,11008*,1700,4008*
COc1ccc2[nH]c3nc(SCc4nnc(-c5ccccc5)o4)nnc3c2c1,0.12,7,-3,3,1,0,.,.,.
O=C(c1ccc2c(c1)OCO2)N1CCN(c2ccccc2)CC1,0.16,-2,9,3,0.9,6,.,.,.
CCOc1nc(C)ccc1-c1noc(-c2ccncc2)n1,18*,0,9,8,0.9,7,11268*,1692,4352*
O=[N+]([O-])c1cc(/C=N/N2CCN(Cc3ccc(Cl)cc3)CC2)ccc1Cl,.,.,.,.,.,4,.,.,.
COc1cc(NC(=O)/C=C/c2ccc(OC)c(OC)c2)c(OC)cc1Cl,.,.,.,.,.,2,.,.,.
Nc1nc2n(n1)C(c1cccs1)CC(c1ccccc1)N2 (stereo unspecified),14*,-2,7,-7,1,-1,13800*,.,2964*
Nc1cc(N)c(N2CCCCC2)cc1N1CCCCC1,.,.,.,.,.,4,.,.,.
CCOC(=O)c1ccc(Nc2nnc(-c3ccccc3)c3ccccc23)cc1,.,.,.,.,.,5,.,.,.
N#Cc1c(N)sc2c1CCCCCC2,5.8*,-15,-2,5,0.9,10,13464*,1508,2928
COc1ccc(CN(Cc2nc3ccccc3c(=O)[nH]2)C(=O)NC2CCCCC2)cc1,1.2,-17,8,9,0.9,4,.,.,.
COc1ccc(NC(=O)COc2ccc(Cl)cc2Cl)c([N+](=O)[O-])c1,.,.,.,.,.,1,.,.,.
CCN(CC)CCNc1nc2c(c(=O)[nH]c(=O)n2C)n1CCOc1ccccc1,0.16,.,-2,.,0.9,2,.,.,.
Cc1cccc(-c2nnc3sc(-c4ccccc4)nn23)c1,7.6*,-8,3,4,1,3,15580*,1692,3424*
O=C(c1ccccc1Cl)N1CCCC(c2nc3c(nnn3Cc3ccccc3)c(=O)[nH]2)C1 (stereo unspecified),1.4,1,5,-2,0.9,-1,.,.,.
COc1ccc(CCNS(=O)(=O)c2ccc3c(c2)OCCO3)cc1OC,5.2*,12,3,3,1,-7,11256*,1696,2820
